95 compounds from PubChem BioAssay AID431 (Sanford-Burnham Center for Chemical Genomics, 2006) can be followed below.

About 1,100 (1.7%) of roughly 63,000 compounds were called active.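 Rule for the calls: active = compounds whose percent cytotoxicity in the single-dose primary screen, scaled between solvent and toxic-drug controls, exceeds 50; inactive = the rest.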 The list comes from a sample in which actives are over-represented; it also holds similar structures and randomly drawn compounds. Potency and affinity values are given separately.

This assay in a line: cytotoxicity in KRAS-transformed pancreatic duct cells, primary screen, cell-based, fluorescence, HTS (AID 431).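 Note: 0% = DMSO solvent wells and 100% = doxorubicin-treated wells.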 The following applies: HPDE-C7K KRASV12 cells, Alamar Blue viability, 48 h; at 10 µM; stronger effect = higher value.
In the case of `Cc1cc(C)c2nc(NC3=NCN(CCN4CCOCC4)CN3)nc(C)c2c1`, the cytotoxicity was -2% (inactive). For the compound `S=c1[nH]c2ncccc2o1`, the cytotoxicity is 21.2% (inactive). Turning to `CCn1c(=O)c(C(=O)Nn2c(C)nc3ccccc3c2=O)c(O)c2ccccc21`, the cytotoxicity was 17.6% (inactive). For `NC(=O)c1ccsc1NC(=O)c1nc(-c2ccccc2)n(-c2ccccc2)n1`, the cytotoxicity was 9.4% (inactive). With `COc1ccc(N2CCN(C(=O)c3ccc4c(c3)OCO4)CC2)cc1`, the cytotoxicity was 17% (inactive). In the case of `CCSc1ccccc1C(=O)Nc1cc(C)on1`, the cytotoxicity is -0.6% (inactive). The result for `O=C(CN1CCCC(O)C1)N1c2ccccc2Sc2ccc(C(F)(F)F)cc21` (stereo not given) reads -4% (inactive).

Take `CC(C)(C)C1CCc2onc(C(=O)Nc3cnn(Cc4ccc(F)cc4)c3)c2C1` (stereo not given): the cytotoxicity is 81.6% (active). On to `CC(=O)Nc1nc(C)c(Oc2ccccc2)c(=O)[nH]1`, for which the cytotoxicity was 6.8% (inactive). Consider `Cc1c(C(=O)N2CCN(C)CC2)oc2c1C(=O)CC(C)(C)C2`, for which the cytotoxicity was -40.9% (inactive). Consider `Cc1nc(CN2CCN(C(=O)NC3(c4ccccc4)CC3)CC2)cs1`, for which the cytotoxicity was -4.3% (inactive). For `COc1ccc(NS(=O)(=O)c2ccc(Oc3ncccn3)cc2)cc1`, the cytotoxicity is 18.2% (inactive). For `CCOc1ccccc1NC(=O)CN(c1ccc(C)cc1)S(=O)(=O)c1c(C)noc1C` the value was -7.2% (inactive); for `COc1cc(NS(=O)(=O)c2ccc(OC)c(C)c2C)c(OC)cc1Cl`, 64.1% (active). For `O=C(CCC1COc2ccccc2O1)Nc1ncccc1O` (stereo not given) the value was -11.8% (inactive); for `COCCOC(=O)c1c(C)oc2ccc(NS(=O)(=O)c3ccccc3)cc12`, 17.1% (inactive).

As to `NC(=O)C1CCN(c2ncnc3c2c(-c2ccccc2)cn3-c2ccccc2)CC1`, the cytotoxicity is -9% (inactive).

As to `CS(=O)(=O)N(CC(=O)NCc1ccc2c(c1)OCO2)Cc1ccc(Cl)cc1`, the cytotoxicity is -14.6% (inactive). The result for `CC1CCc2nn(CC(=O)NCCN3CCOCC3)cc2C1` (stereo not given) reads -3.4% (inactive); that for `COc1ccc(N2CCN(Cc3nc(N)nc(Nc4ccc(C)c(Cl)c4)n3)CC2)cc1`, 19.1% (inactive); that for `CC1Cc2ccccc2N1C(=O)c1cc2c(=O)n3ccccc3nc2n1C` (stereo not given), 3.6% (inactive). The result for `O=S1(=O)CC(O)C(N2CCC(c3ccccc3)CC2)C1` (stereo not given) reads -1.5% (inactive); that for `COc1ccc(-c2csc3ncnc(NCCN4CCOCC4)c23)cc1`, 25.8% (inactive). For the compound `CCc1ccc(NC(=O)c2noc3c2CCCCC3)cc1`, the cytotoxicity is 3.4% (inactive). On to `Cc1cc(C)c2nc(SCC#N)cc(C)c2c1`, for which the cytotoxicity was 15.7% (inactive).

With `CCOC(=O)N1CCN(C(=O)c2ccc3c(c2)sc2nc(-c4ccc(OC)cc4)cn23)CC1`, the cytotoxicity is 19% (inactive). For `Cc1cc(C)c2nc(-c3ccccn3)cc(C(=O)Nc3cc(C)on3)c2c1` the value was 8.1% (inactive). Consider `CSc1ccc(Cl)c(C(=O)OCC(=O)N2CCOCC2)c1`, for which the cytotoxicity was -13.8% (inactive). Regarding `COC(=O)c1c(N)sc(C(C)=O)c1C`, the cytotoxicity was 0% (inactive). The result for `CCOc1ccc(C2=Nn3c(nnc3-c3ccccc3OC)SC2)cc1` reads 66.6% (active); that for `CCN(CC)c1ccc2cc(C(=O)Nc3ccccn3)c(=O)oc2c1`, 18.9% (inactive). For `NC(=O)c1ccc(N2CCCCC2)c(N2C(=O)C3C4C=CC(C4)C3C2=O)c1` (stereo not given) the value was 2.5% (inactive). The result for `O=C(c1ccc(COc2ccc(Cl)cc2)o1)N1CCN(Cc2ccc3c(c2)OCO3)CC1` reads 94.8% (active); that for `Cc1cc(NCCN2CCOCC2)n2c(nc3ccccc32)c1C#N`, 11.6% (inactive).

Turning to `O=C(c1ccccc1)c1nnc(-c2ccncc2)o1`, the cytotoxicity is -7.9% (inactive). As for `O=S(=O)(NCCSc1nnc(-c2ccco2)n1-c1ccccc1)c1ccccc1`, the cytotoxicity was -7.3% (inactive). For `CC(C)CC(=O)Nc1cccc(-c2cn3ccsc3n2)c1` the value was 11.7% (inactive); for `COc1ccc(-n2c(SCCC#N)nnc2-c2cc(Cl)ccc2OC)cc1Cl`, 54.3% (active); for `O=C(CSc1nn(-c2ccccc2)c(=S)s1)Nn1cnnc1`, -11.8% (inactive).

Turning to `Cc1cc(C)nc(SCc2nnc(SCC(=O)N3CCCc4ccccc43)n2C)n1`, the cytotoxicity is 9.2% (inactive). For the compound `CCOC(=O)c1[nH]c2ccc(OC)cc2c1NC(=O)C(C)N1CCSCC1` (stereo not given), the cytotoxicity is 31.2% (inactive). Take `CCOc1ccccc1Oc1ccc(C(F)(F)F)cn1`: the cytotoxicity is -8.8% (inactive). The result for `CCOC(=O)c1cc(C)n(CCc2ccccc2)c1C` reads 0.4% (inactive).

For the compound `COc1ccc(OC)c(-c2cc(C(=O)N3CCCc4ccccc43)no2)c1`, the cytotoxicity is -6.9% (inactive). On to `Nc1nonc1C(=O)NCCNCc1ccccc1OCc1ccccc1F`, for which the cytotoxicity was 0.9% (inactive).

As for `Cc1oc2cc(O)ccc2c(=O)c1Oc1ccccc1`, the cytotoxicity was -6.1% (inactive).

On to `COc1ccccc1OCC(O)Cn1c(Br)nc2c1c(=O)[nH]c(=O)n2C` (stereo not given), for which the cytotoxicity is -3.5% (inactive). Regarding `CCC(c1nc2ccccc2c(=O)n1CCCn1ccnc1)N1C(=O)c2ccccc2C1=O` (stereo not given), the cytotoxicity was -3.6% (inactive). For `CC(C)(C)c1cc(NC(=O)c2cccnc2)no1` the value was -7.8% (inactive); for `Cc1c(C(=O)O)[nH]c2c1C(=O)CC(c1ccccc1)C2` (stereo not given), -8.9% (inactive). `Cc1ccc2c(c1)-c1ccccc1S(=O)(=O)N2`: the cytotoxicity is 11.5% (inactive). In the case of `CC(C)Cc1cc(C(=O)O)n[nH]1`, the cytotoxicity was 9.9% (inactive). On to `C=CCn1cnc2c(c1=O)c1nc3ccccc3nc1n2-c1ccc(C)cc1`, for which the cytotoxicity was 13.4% (inactive). The result for `CCCCOc1ccc(S(=O)(=O)Nc2cc(OC)ccc2OC)cc1` reads 32.5% (inactive); that for `CCOC(=O)CCCCNCc1ccccc1`, -6.1% (inactive); that for `CCCc1nnc(NC(=O)c2cccc(OC)c2)s1`, -25.2% (inactive). As to `COc1ccc(N=C2SC(CC(=O)Nc3ccc(OC)cc3OC)C(=O)N2C)cc1` (stereo not given), the cytotoxicity is -10.8% (inactive). The result for `CC1(C)OC(=O)C2(Cc3ccccc3N3CCCCC32)C(=O)O1` (stereo not given) reads -0.5% (inactive); that for `CC1Cc2cc(C3(O)C(=O)c4ccccc4C3=O)ccc2N1` (stereo not given), -0.9% (inactive). For `C=CCOC(=O)C1=C(C)NC(SCC(=O)N(CC)CC)=C(C#N)C1c1ccco1` (stereo not given) the value was -4.1% (inactive). For `Cc1c(C#N)c2ccccc2n1CC(=O)NCCc1c[nH]c2ccccc12` the value was -3.8% (inactive); for `CC(=O)C(C(C)=O)c1c(Cl)c(O)c(O)c2c(C(=O)c3ccccc3)coc12`, 76.1% (active). Regarding `CCN(CCCNC(=O)CCCn1c(=O)[nH]c2ccccc2c1=O)c1cccc(C)c1`, the cytotoxicity was -2.5% (inactive).

In the case of `Cc1cc(C)n(CC(O)COCc2ccco2)n1` (stereo not given), the cytotoxicity is -7.5% (inactive). The result for `Cc1[nH]nc(-c2ccc(O)cc2O)c1-c1ccc(Cl)cc1` reads 53.9% (active).

On to `O=C(Nc1ncnc2sc3c(c12)CCC3)c1ccco1`, for which the cytotoxicity was 10.7% (inactive). On to `CCOc1ccc(N2C(=O)c3ccc(C(=O)OCc4c(C)noc4C)cc3C2=O)cc1`, for which the cytotoxicity is -4.2% (inactive). Regarding `Clc1ccccc1CN(Cc1ccccc1)c1ncnc2nc[nH]c12`, the cytotoxicity was 115% (active). The result for `COC(=O)c1sc(NC(=O)C2CCCO2)c(C(=O)OC)c1C` (stereo not given) reads 19.4% (inactive); that for `CCC(=O)Oc1ccc(-c2nc(-c3cccnc3)no2)cc1`, -6.1% (inactive); that for `CCOC(=O)c1cnc(-n2nc(C)cc2C)nc1NC(C)c1ccccc1` (stereo not given), -13% (inactive). For `Cc1cc(NC(=O)C23CCC(C)(C(=O)O2)C3(C)C)no1` (stereo not given) the value was 1.7% (inactive). For `CC(CN1CCOCC1)OC(=O)c1ccc2c(c1)OCCO2` (stereo not given) the value was 9.2% (inactive); for `O=C1CC(SCc2nc3ccccc3[nH]2)C(=O)N1c1cccc(F)c1` (stereo not given), -0.8% (inactive). As to `Cc1noc(C)c1CSc1nnc(-c2ccncc2)n1-c1cccc(Cl)c1C`, the cytotoxicity was -13.5% (inactive). Take `COc1ccc(CCNS(=O)(=O)c2ccc3c(c2)OCCO3)cc1OC`: the cytotoxicity is -28.8% (inactive).

As for `CC1Cn2c(nnc2-c2cccc(N)c2)S1` (stereo not given), the cytotoxicity is -6.4% (inactive). In the case of `COc1cccc2sc(Nc3nnc(-c4cccs4)o3)nc12`, the cytotoxicity was 59.6% (active).

For `Cc1noc(C)c1S(=O)(=O)N(CC(=O)Nc1ccc2c(c1)OCO2)c1ccc(C(C)C)cc1`, the cytotoxicity is -3.1% (inactive). The result for `N#Cc1c(-c2ccco2)nc(SCC(=O)Nc2cccc(Cl)c2)[nH]c1=O` reads 17.5% (inactive); that for `Nn1c(-c2cccs2)nc2sc3c(c2c1=O)CCCC3`, -1.9% (inactive). For the compound `Cc1ccc(S(=O)(=O)n2nc(OC(=O)c3c(-c4ccccc4Cl)noc3C)cc2N)cc1`, the cytotoxicity was 73% (active). As for `COc1ccc(CCNC(=O)CSc2nnc(-c3cccc(C)c3)o2)cc1OC`, the cytotoxicity is -3.4% (inactive). For `CCCOc1ccc2ccccc2c1/C=N/n1c(C)nnc1-n1nc(C)cc1C` the value was 39.3% (inactive); for `O=C(CSc1nc2ccccc2s1)NC(=O)NCc1ccco1`, 87.6% (active).

Regarding `COc1ccccc1NC(=O)COc1ccc(C(=O)OCC(=O)N2CCCC2=O)cc1OC`, the cytotoxicity was -27.1% (inactive).

For the compound `CCCc1[nH]n(-c2nc3ccccc3s2)c(=O)c1C=NCCN1CCOCC1`, the cytotoxicity is 24.1% (inactive). Consider `Cc1ccc(C(=O)c2coc3ccc(O)c(CN4CCN(C)CC4)c23)cc1`, for which the cytotoxicity is -9% (inactive). The result for `COc1ccc(Br)cc1CNc1ccc(O)cc1` reads 50% (active).

Turning to `Fc1cccc2sc(Nc3nnc(-c4ccco4)o3)nc12`, the cytotoxicity is 29.2% (inactive).

Take `C=CCOc1ccccc1CNn1nnnc1N`: the cytotoxicity is -4.5% (inactive). In the case of `CS(=O)(=O)c1ccc2nc(NC(=O)Cc3ccccc3)sc2c1`, the cytotoxicity was 2.6% (inactive).

Regarding `Cc1ccc(S(=O)(=O)NCC(=O)OCC(=O)c2cccs2)cc1`, the cytotoxicity is 4.8% (inactive).

In the case of `CCCn1c(Sc2nnnn2-c2ccccc2)n[nH]c1=O`, the cytotoxicity is -14.1% (inactive). For `N=c1c(C(=O)NCc2ccc(F)cc2)cc2c(=O)n3ccccc3nc2n1Cc1ccco1` the value was -3.9% (inactive).
